Active and inactive are the calls of the source.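 The calls were made as follows: active = Her2 level under about 52% in both replicate screens, with viability over 70% of control (limit read from the data); inconclusive = Her2 under the limit in one screen only, or viability under 70%; inactive = Her2 level above the set limit.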
Test system: not listed separately
Experiment: Her2 expression decrease, cell viability multiplex – SKBR3 breast tumor cells, AlphaScreen, ATP viability, primary screen (AID 461);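 as to Her2 level: lower value means less Her2 protein in the cells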;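 as to viability: percent of carrier control wells set as 100% viability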
Details: SKBR3 Her2 protein level, 18-24 h, measured here: SKBR3 viability, ATP luminescence, at 10 µM

Compound | viability [%]
O=C(O)c1[nH]nc2c1COc1ccccc1-2 | 93.5
O=C(Nc1ccc(Cl)cc1C(=O)Nc1ccncc1)c1ccco1 | 121
CCNC(=O)CC(=O)Nc1ccccc1C(=O)O | 104
COCCOC(=O)c1[nH]c2c(c1C)C(=O)CC(c1ccc(N(C)C)cc1)C2 (stereo not given) | 111
CCOC(=O)c1ccccc1NC(=O)N1CCn2c(C)ccc2C1CC (stereo not given) | 107
COc1ccc2[nH]c(=O)c(CN(C(=O)c3cccnc3)c3ccccc3OC)cc2c1 | 104
CC(=O)Nc1ccc(S(=O)(=O)Nc2nc3n(n2)C(c2ccccc2)CC(=O)N3)cc1 (stereo not given) | 99.5
CCOC(=O)CC1=C(C(=O)OCC)C(c2ccc(C)o2)C(C#N)=C(N)O1 (stereo not given) | 95
COc1ccc(S(=O)(=O)N2CCOCC2)cc1C(=O)Nc1cc(C)on1 | 102
COC(=O)c1ccccc1NC(=O)C1CC(=O)N(c2ccccc2)C1 (stereo not given) | 122
Cn1c(SCC(N)=O)nnc1C1CCN(S(=O)(=O)c2ccccc2C(F)(F)F)CC1 | 114
C=CCc1cc(OC)ccc1OCC(O)CN1CCN(c2ccc(OC)cc2)CC1 (stereo not given) | 82.5
O=C(Nc1nnc(COc2ccc(F)cc2)s1)c1cccs1 | 107
CC(C)(C)n1nnnc1CN1CCC(NC(=O)NC2CCCCC2)CC1 | 95
C=CCn1c(Cc2cccs2)nnc1SCC(=O)Nc1ccc(OC)c(OC)c1 | 108
CC(C)(C)c1cc(C(=S)N2CCN(CCO)CC2)cc(C(C)(C)C)c1O | 123
COc1cccc(-c2nnc3sc(-c4ccc(C)cc4)nn23)c1 | 103
O=C(CSc1ncn[nH]1)c1ccco1 | 120
Cc1ccccc1C(=O)Nc1c(C(=O)N2CCCC2)cnn1-c1ccccc1 | 112
CCCS(=O)(=O)Nc1c(C(=O)O)[nH]c2ccccc12 | 94.5

Compound | viability [%]
CCOC(=O)Nc1sc(=S)n(C)c1C | 92.5
CC1(C)C(=O)Nc2ccccc2N1C(=O)COC(=O)Cn1cnc2ccccc2c1=O | 110
O=C(CNC(=O)c1ccccc1C(=O)O)c1ccccc1 | 128
Cc1ccc(F)cc1NC(=O)Cc1nn(C)c(=O)c2ccccc12 | 96.5
CCN1CCN(C(=O)c2ccc3c(=O)n(C4CCCC4)c(=S)[nH]c3c2)CC1 | 85.5
O=C(NC1CCS(=O)(=O)C1)N1CCCCC1 (stereo not given) | 102
COc1ccc(NC(=O)CCCN2C(=O)C3C4C=CC(C4)C3C2=O)c(OC)c1 (stereo not given) | 110
COc1ccc(S(=O)(=O)N(C)c2ccc(C(=O)N3CCOCC3)cc2)cc1 | 79.5
Cc1cccc(NC(=O)Cn2c(=O)n(C)c3ccccc32)c1 | 100
CC1(C)Cc2c(sc3ncnc(N)c23)CO1 | 116
Cn1c(=O)c(-c2ccccc2)nn2c3ccccc3nc12 | 82.5
COc1cccc(NC(=O)NC2(C(F)(F)F)Oc3ccccc3O2)c1 | 91.5
COc1ccc2nc3oc(C(=O)NC4CCN(Cc5ccccc5)CC4)cc3cc2c1 | 76.5
Cc1ccc(S(=O)(=O)N2CCN(C(=O)CN3C(=O)NC4(CCOc5ccccc54)C3=O)CC2)cc1 (stereo not given) | 98.5
O=S(=O)(c1cccc2nsnc12)N1CCN(c2ncccn2)CC1 | 87
Cc1ccc(C(=O)N2CCCC(c3nc4c(nnn4Cc4ccccc4)c(=O)[nH]3)C2)cc1 (stereo not given) | 80.5
O=C(C1CCN(S(=O)(=O)Cc2ccccc2)CC1)N1CCN(c2ncccn2)CC1 | 83
CCOc1ncccc1C(=O)OCC(=O)Nc1ncc(C(F)(F)F)cc1Cl | 99.5
O=C(Cn1ccc2ccccc2c1=O)Nc1ccc2c(c1)OCO2 | 104
Cn1nnnc1SCC(=O)NCc1ccco1 | 95

Biological target: Receptor tyrosine-protein kinase erbB-2 (Homo sapiens) (UniProt P04626)
Sequence (P04626 whole entry, looked up): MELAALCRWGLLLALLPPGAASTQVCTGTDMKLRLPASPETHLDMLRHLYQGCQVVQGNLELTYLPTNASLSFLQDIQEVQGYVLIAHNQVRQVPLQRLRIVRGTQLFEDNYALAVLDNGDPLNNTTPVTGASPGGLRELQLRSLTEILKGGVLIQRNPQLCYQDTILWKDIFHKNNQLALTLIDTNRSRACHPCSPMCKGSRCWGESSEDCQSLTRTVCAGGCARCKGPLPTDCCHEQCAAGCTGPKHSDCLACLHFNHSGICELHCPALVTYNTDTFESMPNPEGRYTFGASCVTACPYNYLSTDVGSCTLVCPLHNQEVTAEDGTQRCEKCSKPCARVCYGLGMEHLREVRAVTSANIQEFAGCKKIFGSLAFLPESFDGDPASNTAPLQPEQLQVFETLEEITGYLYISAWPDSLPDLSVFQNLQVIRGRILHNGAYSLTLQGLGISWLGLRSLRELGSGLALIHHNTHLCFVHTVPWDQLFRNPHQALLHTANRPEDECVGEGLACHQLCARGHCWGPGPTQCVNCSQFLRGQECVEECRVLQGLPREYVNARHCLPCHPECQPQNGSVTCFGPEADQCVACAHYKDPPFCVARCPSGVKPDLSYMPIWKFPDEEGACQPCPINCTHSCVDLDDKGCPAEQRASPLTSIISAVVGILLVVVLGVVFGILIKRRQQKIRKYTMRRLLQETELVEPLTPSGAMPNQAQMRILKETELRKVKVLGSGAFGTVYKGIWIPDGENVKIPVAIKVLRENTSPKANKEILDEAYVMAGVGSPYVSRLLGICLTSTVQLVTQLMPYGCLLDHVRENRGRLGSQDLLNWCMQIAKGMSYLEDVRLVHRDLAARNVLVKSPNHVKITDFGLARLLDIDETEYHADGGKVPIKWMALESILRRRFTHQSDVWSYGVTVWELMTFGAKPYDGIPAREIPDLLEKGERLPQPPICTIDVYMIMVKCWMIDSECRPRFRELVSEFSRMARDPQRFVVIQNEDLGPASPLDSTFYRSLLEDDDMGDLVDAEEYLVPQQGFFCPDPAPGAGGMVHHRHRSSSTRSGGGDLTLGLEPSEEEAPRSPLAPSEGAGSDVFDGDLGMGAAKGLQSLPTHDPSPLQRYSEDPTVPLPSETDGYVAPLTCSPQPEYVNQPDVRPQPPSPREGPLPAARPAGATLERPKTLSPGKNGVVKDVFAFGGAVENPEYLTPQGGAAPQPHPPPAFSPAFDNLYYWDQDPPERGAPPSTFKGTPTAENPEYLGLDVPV
Experiment: as above
Details: 18-24 h, at 10 µM, stronger effect = lower value

Compound | Her2 level
O=C(O)c1[nH]nc2c1COc1ccccc1-2 | 92% (inactive)
O=C(Nc1ccc(Cl)cc1C(=O)Nc1ccncc1)c1ccco1 | 48.5% (active)
CCNC(=O)CC(=O)Nc1ccccc1C(=O)O | 99.5% (inactive)
COCCOC(=O)c1[nH]c2c(c1C)C(=O)CC(c1ccc(N(C)C)cc1)C2 (stereo not given) | 116% (inactive)
CCOC(=O)c1ccccc1NC(=O)N1CCn2c(C)ccc2C1CC (stereo not given) | 88% (inactive)
COc1ccc2[nH]c(=O)c(CN(C(=O)c3cccnc3)c3ccccc3OC)cc2c1 | 97% (inactive)
CC(=O)Nc1ccc(S(=O)(=O)Nc2nc3n(n2)C(c2ccccc2)CC(=O)N3)cc1 (stereo not given) | 83.5% (inactive)
CCOC(=O)CC1=C(C(=O)OCC)C(c2ccc(C)o2)C(C#N)=C(N)O1 (stereo not given) | 104% (inactive)
COc1ccc(S(=O)(=O)N2CCOCC2)cc1C(=O)Nc1cc(C)on1 | 124% (inactive)
COC(=O)c1ccccc1NC(=O)C1CC(=O)N(c2ccccc2)C1 (stereo not given) | 96% (inactive)
Cn1c(SCC(N)=O)nnc1C1CCN(S(=O)(=O)c2ccccc2C(F)(F)F)CC1 | 97.5% (inactive)
C=CCc1cc(OC)ccc1OCC(O)CN1CCN(c2ccc(OC)cc2)CC1 (stereo not given) | 78% (inactive)
O=C(Nc1nnc(COc2ccc(F)cc2)s1)c1cccs1 | 88.5% (inactive)
CC(C)(C)n1nnnc1CN1CCC(NC(=O)NC2CCCCC2)CC1 | 72% (inactive)
C=CCn1c(Cc2cccs2)nnc1SCC(=O)Nc1ccc(OC)c(OC)c1 | 109% (inactive)
CC(C)(C)c1cc(C(=S)N2CCN(CCO)CC2)cc(C(C)(C)C)c1O | 86% (inactive)
COc1cccc(-c2nnc3sc(-c4ccc(C)cc4)nn23)c1 | 81% (inactive)
O=C(CSc1ncn[nH]1)c1ccco1 | 92% (inactive)
Cc1ccccc1C(=O)Nc1c(C(=O)N2CCCC2)cnn1-c1ccccc1 | 79% (inactive)
CCCS(=O)(=O)Nc1c(C(=O)O)[nH]c2ccccc12 | 93% (inactive)

Compound | Her2 level
CCOC(=O)Nc1sc(=S)n(C)c1C | 96% (inactive)
CC1(C)C(=O)Nc2ccccc2N1C(=O)COC(=O)Cn1cnc2ccccc2c1=O | 112% (inactive)
O=C(CNC(=O)c1ccccc1C(=O)O)c1ccccc1 | 79.5% (inactive)
Cc1ccc(F)cc1NC(=O)Cc1nn(C)c(=O)c2ccccc12 | 74.5% (inactive)
CCN1CCN(C(=O)c2ccc3c(=O)n(C4CCCC4)c(=S)[nH]c3c2)CC1 | 108% (inactive)
O=C(NC1CCS(=O)(=O)C1)N1CCCCC1 (stereo not given) | 79.5% (inactive)
COc1ccc(NC(=O)CCCN2C(=O)C3C4C=CC(C4)C3C2=O)c(OC)c1 (stereo not given) | 94% (inactive)
COc1ccc(S(=O)(=O)N(C)c2ccc(C(=O)N3CCOCC3)cc2)cc1 | 89.5% (inactive)
Cc1cccc(NC(=O)Cn2c(=O)n(C)c3ccccc32)c1 | 90.5% (inactive)
CC1(C)Cc2c(sc3ncnc(N)c23)CO1 | 92.5% (inactive)
Cn1c(=O)c(-c2ccccc2)nn2c3ccccc3nc12 | 63.5% (inactive)
COc1cccc(NC(=O)NC2(C(F)(F)F)Oc3ccccc3O2)c1 | 98% (inactive)
COc1ccc2nc3oc(C(=O)NC4CCN(Cc5ccccc5)CC4)cc3cc2c1 | 89.5% (inactive)
Cc1ccc(S(=O)(=O)N2CCN(C(=O)CN3C(=O)NC4(CCOc5ccccc54)C3=O)CC2)cc1 (stereo not given) | 108% (inactive)
O=S(=O)(c1cccc2nsnc12)N1CCN(c2ncccn2)CC1 | 96% (inactive)
Cc1ccc(C(=O)N2CCCC(c3nc4c(nnn4Cc4ccccc4)c(=O)[nH]3)C2)cc1 (stereo not given) | 105% (inactive)
O=C(C1CCN(S(=O)(=O)Cc2ccccc2)CC1)N1CCN(c2ncccn2)CC1 | 108% (inactive)
CCOc1ncccc1C(=O)OCC(=O)Nc1ncc(C(F)(F)F)cc1Cl | 95% (inactive)
O=C(Cn1ccc2ccccc2c1=O)Nc1ccc2c(c1)OCO2 | 95.5% (inactive)
Cn1nnnc1SCC(=O)NCc1ccco1 | 110% (inactive)
